CYP2C19 act: cytochrome P450 2C19 (human) activation. 96,000 tested, under 10 active. activation factor at 5 µM. AID 1025. recombinant CYP2C19, luciferin-H EGE luminescence; stronger effect = higher value; 0 = fully inhibited enzyme, 1 = untreated enzyme;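 active = activation factor of at least 2 at 5 µM in the primary screen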
CYP2C9 activ: increases human cytochrome P450 2C9 activity; recombinant CYP2C9, luciferin-H conversion, luminescence; stronger effect = higher value; factor 1 = untreated enzyme, 0 = blocked; activation factor at 5 µM; P11712; 1.4% of 96,000 active;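 active = activation factor of 2 or more for CYP2C9 at a 5 µM dose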
Plk1 PBD FP: Plk1 (human) PBD binding inhibition; P53350; inhibition, %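 (tested at about 20 µM)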; AID 693; 0.13% of 97,000 active; Plk1 PBD phosphopeptide binding, fluorescence polarization; in the data active = inhibition above about 34%, passing the limit was not always enough
CYP2C9 inh: inhibitors of human CYP2C9; P11712; CYP2C9 Supersomes, luciferin-H conversion, luminescence; inhibition, % at 5 µM; 20% of 96,000 active; AID 777;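 active = blocking of liver enzyme CYP2C9 beyond about 50% at 5 µM, limit read from the data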
PLK1 kinase inh: blocks human PLK1 kinase activity; inhibition, % at 10 µM; 0.53% of 97,000 active; P53350; AID 619; recombinant PLK1 kinase, TR-FRET peptide phosphorylation;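 active = inhibition of 50% or more in the single-concentration screen; inactive = inhibition below 50%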
CYP2C19 inh: blocks human cytochrome P450 2C19; P33261; CYP2C19 Supersomes, luciferin-H EGE luminescence, 30 min; inhibition, % at 5 µM; 21% of 96,000 active; AID 778;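 active = CYP2C19 inhibition above a set limit at 5 µM in the primary screen, cut at about 50% in these data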
Redox H2O2 DR: redox cycling H2O2 generation counter-screen for Plk1 PBD; DTT; EC50, µM; shares compounds with Plk1 PBD FP; 120 tested, under 10 active; call rule not given here
Of the large screens only hits and unclear results are named; the others gave an inactive call (follow-up assays come after a bar, where shown). Hits are enriched below; roughly 28% of the tested compounds scored in any of these assays.

CC(C)C(=O)NC(C)C(c1cccs1)N1CCOCC1 (centres undefined)	none
O=C1CCC(C(=O)O)(c2ccccc2)C1 (centres undefined)	Plk1 PBD FP 45.6 | Redox H2O2 DR inactive
OCCN1CCN(CC(O)COCc2ccc3c(c2)OCO3)CC1 (centres undefined)	none (no result: CYP2C19 act, CYP2C9 activ, CYP2C9 inh, CYP2C19 inh)
COC(=O)Cn1c(CN2CCOCC2)nc2c1c(=O)[nH]c(=O)n2C	none (no result: Plk1 PBD FP, PLK1 kinase inh)
CCOC(=O)CN1CC23C=CC(O2)C(C(=O)Nc2ccc(F)c(C)c2)C3C1=O (centres undefined)	none
Cc1ccc(C(=O)Nc2cnc3sc(C)nn3c2=O)cc1	Plk1 PBD FP 33.6 | Redox H2O2 DR inactive
Cn1c(=O)c(NCCO)c2c3c(cccc31)C(=O)c1ccccc1-2	Plk1 PBD FP 95.8 | Redox H2O2 DR inactive
O=C(O)CONC(=O)c1cc(OCC(F)(F)F)ccc1OCC(F)(F)F	none
CC1CCN(C(=O)CN2C(=O)c3ccccc3S2(=O)=O)CC1	none
COc1ccc(Cn2c(=O)sc3ccccc32)cc1	Plk1 PBD FP 54.5, CYP2C9 inh 68.4, CYP2C19 inh 50.5 | Redox H2O2 DR inactive
Cn1nc(-c2ccc(Cl)cc2)nc2c(=O)n(C)c(=O)nc1-2	Plk1 PBD FP 65.0, CYP2C9 inh 92.9, CYP2C19 inh 98.2 | Redox H2O2 DR inactive
Cc1cccc(NC(=O)N[C@@H](C)C(=O)O)c1	none
CCCc1nnc(NC(=O)C2CCCO2)s1 (centres undefined)	none
Cc1ccccc1NS(=O)(=O)c1cc(C(=O)NCc2ccco2)ccc1C	Plk1 PBD FP 38.1, CYP2C9 inh 68.7 | Redox H2O2 DR inactive
Cc1cc(C)n(-c2nnc3n2N=C(c2ccccc2)CS3)n1	Plk1 PBD FP 46.0, CYP2C19 inh 51.0 | Redox H2O2 DR inactive
CCSc1ccc2nnc(-c3ccc(F)cc3)n2n1	none
COc1ccc(C(C)C)cc1S(=O)(=O)Nc1ccc(Cl)cn1	Plk1 PBD FP 46.7 | Redox H2O2 DR inactive
CC(C)(C)NC(=O)CSC(=Nc1cccc(F)c1)NC#N	none
CC(C)(C)NC(=O)CC(CC(=O)O)c1ccccc1 (centres undefined)	Plk1 PBD FP 44.9 | Redox H2O2 DR inactive
O=C(NC1(C(F)(F)F)NC(=O)N(CC2CCCCC2)C1=O)c1ccco1 (centres undefined)	Plk1 PBD FP 62.7 | Redox H2O2 DR inactive
C=CCSc1nccc(-c2cc(Cl)sc2Cl)n1	Plk1 PBD FP 45.8, CYP2C9 inh 71.6, CYP2C19 inh 80.5 | Redox H2O2 DR inactive
CN(C)CCCn1c(NCc2ccc3c(c2)OCO3)nc2ccccc21	none
COc1ccc(OC)c(NC(=O)c2cc3n(n2)C(C(F)(F)F)CC(c2ccc4c(c2)OCO4)N3)c1 (centres undefined)	none (no result: CYP2C19 act, CYP2C9 activ, CYP2C9 inh, CYP2C19 inh)
c1ccc(NCc2nnc3n2CCCCC3)cc1	Plk1 PBD FP 44.9 | Redox H2O2 DR inactive
CCCCC(=O)Nc1cc(NC(=O)CC)ccc1Cl	none
Cc1ccc2[nH]c(=O)c(CN(CC3CCCO3)C(=O)c3ccco3)cc2c1 (centres undefined)	none (no result: Plk1 PBD FP, PLK1 kinase inh)
COc1cc(C(=O)Nc2ccc(OCC(=O)O)cc2)cc(OC)c1OC	none (no result: Plk1 PBD FP, PLK1 kinase inh)
CCCOc1cccc(C(=O)N(Cc2ccco2)C2CCS(=O)(=O)C2)c1 (centres undefined)	none (no result: CYP2C19 act, CYP2C9 activ, CYP2C9 inh, CYP2C19 inh)
CCCc1nc2sc3c(c2c(=O)n1NC(=O)CCC(=O)O)CCCC3	Plk1 PBD FP 46.0 | Redox H2O2 DR inactive
Cc1cccc(-n2c(CCn3nc(C)c([N+](=O)[O-])c3C)n[nH]c2=S)c1	Plk1 PBD FP 46.3 | Redox H2O2 DR inactive
Cc1ccccc1Oc1ncnc2oc(-c3ccccc3)cc12	Plk1 PBD FP 68.5 | Redox H2O2 DR inactive
CC(C)COP(=O)(c1ccc(N(C)C)cc1)C(O)c1ccccc1F (centres undefined)	none
CC(C)Sc1nc(N2CCOCC2)c2c(c1C#N)CC(C)(C)N(C)C2	Plk1 PBD FP 48.0, CYP2C9 inh 96.8, CYP2C19 inh 64.4 | Redox H2O2 DR inactive
O=C(COC(=O)CCc1c[nH]c2ccccc12)NC1CCS(=O)(=O)C1 (centres undefined)	none (no result: CYP2C19 act, CYP2C9 activ, CYP2C9 inh, CYP2C19 inh)
CC(=O)N(/N=C1\Sc2ccccc2C1=O)c1ccccc1	Plk1 PBD FP 101.1, CYP2C9 inh 62.8, CYP2C19 inh 50.3 | Redox H2O2 DR inactive
O=C(Nc1cccn(Cc2c(Cl)cccc2Cl)c1=O)c1c(Cl)cccc1Cl	Plk1 PBD FP 51.0 | Redox H2O2 DR inactive
O=S(=O)(c1ccc(N2CCN(S(=O)(=O)c3ccc4c(c3)OCCO4)CC2)nc1)N1CCCC1	none (no result: CYP2C19 act, CYP2C9 activ, CYP2C9 inh, CYP2C19 inh)
CC(=O)N(/N=C1\Sc2ccccc2C1=O)c1ccccc1C	Plk1 PBD FP 124.8 | Redox H2O2 DR inactive
O=C(CNS(=O)(=O)c1ccc(Br)s1)N1CCCC1	Plk1 PBD FP 43.8, CYP2C19 inh 64.1 | Redox H2O2 DR inactive

From PubChem BioAssay
